Consider 99 compounds from PubChem BioAssay AID2018 (Sanford-Burnham Center for Chemical Genomics, 2009).

Structures are written as SMILES. The whole screen tested about 1,200 compounds, of which about 600 (50%) were called active. So high a share suggests a set chosen from earlier hits. Some of the results follow. Entries with a potency or affinity are not part of this list. A number with no mark means an inactive call. Cut-off read from the data, not from the text of the source: active = inhibition above about 42%; inactive = the rest.

Sequence of SUMO-conjugating enzyme UBC9 (Homo sapiens) (P63279 whole entry, looked up): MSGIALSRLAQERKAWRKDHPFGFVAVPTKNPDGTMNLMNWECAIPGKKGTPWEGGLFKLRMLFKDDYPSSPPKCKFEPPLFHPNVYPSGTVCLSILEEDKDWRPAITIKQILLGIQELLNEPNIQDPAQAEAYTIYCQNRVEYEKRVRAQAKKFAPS

This experiment concerns the target SUMO-conjugating enzyme UBC9 (Homo sapiens) (UniProt P63279). Put plainly: blockers of UBC9-mediated SUMO conjugation – biochemical, AlphaScreen, SUMOylation inhibitor project, confirmation (AID 2018). The following applies: AlphaScreen in vitro SUMOylation assay; at 35 µM; active compounds read high. On the technique in general: In Alpha technology, singlet oxygen from a donor bead excites a nearby acceptor bead.
As a reminder, the inhibition is the drop in the measured response relative to a control, in per cent. As to `Cc1cc(C)c(S(=O)(=O)Nc2cc(SCC(=O)O)c(O)c3ccccc23)cc1C`, the inhibition is 43.1% (active).

As for `Cc1nn(CC(=O)Nc2ccc(C(=O)N(C)C)cc2)c(=O)c2ccccc12`, the inhibition was -3.7%. To `CC(C)Cn1c(N)c(C(=O)NCc2cccs2)c2nc3ccccc3nc21` belongs -100%.

On to `OCCNC(=S)Nc1ccc2nsnc2c1`, for which the inhibition was 54.8% (active). In the case of `C=CCn1c(SCC(=O)N2N=C(c3ccco3)CC2c2ccco2)nnc1-c1ccncc1` (centres undefined) it was 3.2%. To `Brc1ccc(C2Nc3cccc4cccc(c34)N2)o1` belongs 69.5% (active); to `COn1c(C)c(C)c2c3nonc3ccc21`, 19.1%; to `Cc1cccn2cc(-c3ccc(S(=O)(=O)N4CCOCC4)cc3)nc12`, -6.1%. In the case of `CC1(OC(=O)c2cccs2)C(=O)C=C2C=C3CCCN3C=C2C1=O` (centres undefined) it was 83.7% (active); in that of `Cc1ccc(/C=C(\C#N)C(=O)Nc2cccc3ncccc23)o1`, 23.5%; in that of `C=CCNC(=O)C(C#N)c1nc2ccccc2nc1N1CCCCCC1` (centres undefined), 30.3%.

On to `O=C(CNc1cccc2ccccc12)N/N=C/c1ccc([N+](=O)[O-])cc1`, for which the inhibition is -19.8%.

As for `Oc1cccc2c(NC(=S)Nc3ccc(OC(F)F)cc3)cccc12`, the inhibition is 27.3%. `CN1CCCc2cc3c(C(F)(F)F)cc(=O)oc3nc21`: the inhibition is -9%.

As to `CCOC(=O)C1CC(=O)c2cc(OC)c(OC)cc2C1` (centres undefined), the inhibition is 12.9%. In the case of `CN(C)c1ccc(NC(=O)CSc2nnc(-c3ccco3)c(-c3ccco3)n2)cc1` it was 46.4% (active). In the case of `CCOc1ccccc1CNc1ccc(O)cc1` it was 45.3% (active); in that of `COc1ccc(CCn2c(N)c(C(=O)NCc3ccco3)c3nc4ccccc4nc32)cc1OC`, 9.7%. As to `CC(=O)c1ccc(NC(=S)Nc2cccc3ccccc23)cc1`, the inhibition was 7.1%. To `Cc1cc(-c2csc(NC(=O)c3ccc(=O)[nH]c3)n2)c(C)n1Cc1ccccc1` belongs 29.1%; to `O=C(NNc1cc(N2CCOCC2)nc(N2CCOCC2)n1)c1ccc(Cl)c(Cl)c1`, 66.9% (active). For the compound `CNS(=O)(=O)c1ccc2nc(NC(=O)/C=C/c3ccco3)sc2c1`, the inhibition is 16.2%. To `NC1=NC(c2ccc(Cl)cc2)N(c2ccc(S(N)(=O)=O)cc2)C(N)=N1` (centres undefined) belongs 25.2%; to `N#Cc1ccc(-c2csc(NC(=O)/C=C/c3cccs3)n2)cc1`, 3.9%; to `Cc1[nH]n(-c2ccccc2)c(=O)c1/C=N/N(C)c1ccccc1`, 73% (active). In the case of `Cc1cc(C)cc(NC(=S)Nc2cccc3cnccc23)c1` it was 31.7%. In the case of `Cc1oc2c(c1C(=O)O)C(=O)c1ccccc1C2=O` it was 86.7% (active); in that of `CN1C(=O)c2cccc3c(S(=O)(=O)NCc4ccco4)ccc1c23`, 5%.

Take `CCOC(=O)C1CCCN(c2cc(NCCCO)c([N+](=O)[O-])c3nonc23)C1` (centres undefined): the inhibition was -6.6%. To `CCc1nc2sc(C(C)=O)c(N)c2c2c1CCCC2` belongs -13%. In the case of `c1cc(Nc2ncnc3sc4c(c23)CCC4)ccn1` it was 12.9%; in that of `COc1ccc2nc(NC(=O)CCc3ccc(OC)c(OC)c3)sc2c1`, -27%. To `O=C(CNc1ccc2ccccc2c1)N/N=C/c1cc2ccccc2nc1Cl` belongs 37.3%; to `Cc1ccc2[nH]c3c(c2c1)CN(C(=O)CN1CCN(c2cccc(C)c2C)CC1)CC3`, 41.7%. For `COc1ccc(NC(=S)Nc2ccc3nsnc3c2)cc1`, the inhibition is 101% (active).

On to `O=C(CC1Nc2cccc3cccc(c23)NC1=O)Nc1ccccc1` (centres undefined), for which the inhibition is 30.7%. To `CCOC(=O)N1CCN(C2=C(NS(=O)(=O)c3ccc(NC(C)=O)cc3)C(=O)c3ccccc3C2=O)CC1` belongs 53.7% (active); to `O=C1C2C3C=CC(C4CC34)C2C(=O)N1CCc1ccccc1` (centres undefined), -31.9%; to `Cn1c2ccc(Cl)cc2c2nc3ccccc3nc21`, 4.7%.

With `Cc1ccc2cc(C(c3nnnn3C(C)(C)C)N3CCCCCC3)c(=O)[nH]c2c1` (centres undefined), the inhibition is 0.1%.

As to `O=C(O)COc1ccccc1C(Nc1cccnc1)c1cc(Cl)c2cccnc2c1O` (centres undefined), the inhibition is 102% (active). In the case of `COc1ccc2cc3c(N)nn(C(=O)Cc4ccc(Cl)cc4)c3nc2c1` it was 19.7%; in that of `COc1ccc(S(=O)(=O)C(C#N)c2nc3ccccc3nc2N2CCCC(C)C2)cc1` (centres undefined), 49.9% (active); in that of `Cc1ccc(-n2cccn2)c([C@@H]2C[C@H]3CN(C)C(=O)[C@]34CCCN24)c1`, 8.1%.

With `CC(C)NC(=O)N1CCC(n2nccc2NC(=O)CCOc2ccccc2)CC1`, the inhibition was 9%. To `COc1ccc2c(c1)Cc1sc(NC(C)=O)nc1-2` belongs 41.3%. To `O=C(CC1CS(=O)(=O)CC1CC(=O)Oc1ccccc1F)Oc1ccccc1F` (centres undefined) belongs 102% (active). To `Cc1ccc(-c2[nH]c(-c3ccc(C(=O)O)cc3)nc2-c2ccccc2)cc1` belongs 49.3% (active); to `O=C(NCc1ccccc1)c1ccc2nc(-c3ccco3)c(-c3ccco3)nc2c1`, 65.7% (active). With `CN(C)c1ccc(/C=N/Nc2cc(N3CCOCC3)nc(N3CCOCC3)n2)cc1`, the inhibition was 39.5%.

For `Oc1ccc(/C=N/Nc2cc(N3CCCC3)nc(N3CCCC3)n2)cc1`, the inhibition was 82.3% (active). To `O=c1c2ccccc2oc2cc(NCCCN3CCOCC3)ccc12` belongs -1.4%; to `NCCc1ccc(O)c(O)c1`, -6.3%; to `CNCc1ccccc1Sc1ccc(O)c(O)c1`, -26.2%. To `CCC(=O)OCCNc1cc(Sc2nc3ccccc3s2)c2nonc2c1[N+](=O)[O-]` belongs 46.1% (active); to `Oc1ccc(C=Nc2cccc3ccccc23)c(O)c1`, 42.8% (active). With `O=C(NCCc1ccccc1)c1ccc2nc(-c3ccco3)c(-c3ccco3)nc2c1`, the inhibition is 70.9% (active). To `O=C(Nc1ccc(-n2nncc2-c2ccco2)cc1)c1cc2ccccc2oc1=O` belongs 35.2%; to `Oc1ccc(Br)cc1CNc1cccc2cccnc12`, 61.8% (active); to `Cc1oc(-c2ccc(F)cc2)cc1-c1nn2c(-c3ccoc3C)nnc2s1`, 22.7%. To `Cc1cc(/C=N/n2c(COc3ccccc3C)nc3ccccc3c2=O)c(O)c([N+](=O)[O-])c1` belongs 102% (active); to `Cc1cccc(NC(=S)Nc2cccc3ccccc23)c1`, 19%; to `O=C1N/C(=N/N=C/c2ccccc2O)SC1Cc1ccc(F)cc1` (centres undefined), 7.4%.

Turning to `COCCCNC(=O)c1cccn2c(=O)c3cc4ccccc4cc3nc12`, the inhibition was 16.5%. To `Oc1ccc2ccccc2c1C=NCc1cn2ccsc2n1` belongs 42.5% (active). To `O=C(NC(=S)Nc1cccc2c(O)cccc12)c1ccco1` belongs 41.6%. As for `O=C1C2C3C=CC(C3)C2C(=O)N1CNc1ccc(O)cc1` (centres undefined), the inhibition was 92.9% (active). To `Cc1nc2c3cc(F)ccc3n(Cc3ccc(F)cc3)c2s1` belongs 20.7%; to `CCC(C)(C)n1nnnc1CN(Cc1cc2cc(OC)c(OC)cc2[nH]c1=O)C1CCCC1`, 2.2%. To `Cc1cnc(C(=O)OCC(=O)c2ccc(F)cc2)cn1` belongs 1.5%. In the case of `Cc1ccc(C(=O)Nc2ccccc2C(=O)N2CCN(c3ccccc3)CC2)cc1` it was -27.1%; in that of `Cc1cc(NC(=O)CSc2nnc(Nc3ccccc3C)s2)no1`, 25.7%; in that of `CCOc1cccc(CNc2ccc(O)cc2)c1OCc1ccc(Cl)cc1Cl`, 81% (active).

For `NCCSc1c(-c2ccccc2)[nH]c2ccccc12`, the inhibition is 4.2%. In the case of `COc1cccc2c1C(=O)c1ccc3ccccc3c1C2=O` it was 75.8% (active); in that of `COCCCn1c(C(=O)N2CC(C)OC(C)C2)cc2c(=O)n3ccccc3nc21` (centres undefined), -18.6%. To `COc1cc(/C=C2\C(=O)N(CCC#N)N=C2C)ccc1OCC(=O)Nc1ccccc1` belongs 12.4%; to `O=C(NC(=S)Nc1c(Cl)ccc2nsnc12)c1ccco1`, 19.5%; to `S=C(Nc1ccc2nsnc2c1)N1CCCCCC1`, 28.1%. In the case of `Cc1cc(=O)n2[nH]c(N)c(N=Nc3ccccc3F)c2n1` it was 12.9%.

Take `O=C(N/N=C/c1ccccc1)c1ccc(CN2C(=O)c3cccc4cccc2c34)cc1`: the inhibition was 51.5% (active).

Consider `Cn1c(C(=O)NCC2CCCO2)cc2c(=O)n3ccccc3nc21` (centres undefined), for which the inhibition is -2.8%. In the case of `O=C(NCc1ccc(F)cc1)C(=O)c1cn(CC(=O)N2CCCC2)c2ccccc12` it was 11.6%; in that of `CC(=O)c1ccc2c(c1)C1C=CCC1C(C(=O)O)N2` (centres undefined), 101% (active).

Regarding `COc1ccc2c(c1)c(=O)oc1c(C)c(OCc3ccc(C(=O)O)cc3)ccc12`, the inhibition is 65.5% (active). With `Cc1nn2c3c(cnc2c1-c1ccc(Cl)cc1)C(=O)CC(c1ccco1)C3` (centres undefined), the inhibition was 9.7%. With `Cc1nn(-c2ccccc2)c2c1C(c1ccc(F)cc1)C(C#N)=C(N)O2` (centres undefined), the inhibition was 0%. In the case of `COC1=C(Nc2ccccc2)C(=O)c2ccccc2C1=O` it was 93% (active); in that of `Cc1ccc(C)c(S(=O)(=O)C(C#N)c2nc3ccccc3nc2N2CC(C)OC(C)C2)c1` (centres undefined), 4.8%. Take `O=C(Nc1ccccc1-c1nc2ccccc2s1)c1cccnc1Cl`: the inhibition is 18.7%. In the case of `CC1CCN(Cc2cc(=O)oc3cc(O)c(Cl)cc23)CC1` it was -10.6%; in that of `Cc1cc2n(n1)SC(Nc1cccc3ccccc13)N2` (centres undefined), 14%; in that of `O=c1[nH]c(Nc2ccccc2)cc2ccccc12`, 102% (active). To `CCCCn1c(=O)[nH]c2nc3cc(N)ccc3nc2c1=O` belongs 9.9%; to `CCn1c(NC(=O)c2ccccc2)nc2ccccc21`, 73% (active). In the case of `CCOc1ccccc1Oc1c(C)oc2c(CN3CCN(C)CC3)c(O)ccc2c1=O` it was -5.4%; in that of `O=C(Nc1ccc(N2CCOCC2)c2nonc12)C1CCCC1`, 24%.

For the compound `Cc1c(CC(=O)O)c(=O)oc2c(C)c(OCc3ccccc3Br)ccc12`, the inhibition was 85.8% (active). With `COc1ccc(-c2cc(C(F)(F)F)n3ncc(C(=O)NCc4ccco4)c3n2)cc1`, the inhibition was 32.4%.
